Laboratory results published in PubChem BioAssay AID1159580 (chemical genetic matrix, 2015).
Screen size: about 5,500 compounds; about 2,000 (36%) were called active. About 18% were inconclusive and are not listed. Rule as the data show it: active = normalized growth mostly below about 0.91 (no sharp cut-off); inconclusive = no clear call, values can overlap the other calls; inactive = mostly above about 0.92. Some of the results follow.

Assay: chemical genetic growth profiling, strain panel (AID 1159580);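 also: tested at 20 µM; growth read once vehicle control cultures reached saturation at 30 °C; 1 = growth at the plate median or of vehicle wells; lower values mean less growth of the strain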
Conditions: growth OD
[1] = S. cerevisiae deletion strains, locus YAL013W, strain DEP1, active compounds read low
[2] = S. cerevisiae deletion strains, locus YBR229C, strain ROT2, active compounds read low
[3] = S. cerevisiae deletion strains, locus YDL101C, strain DUN1, active compounds read low
[4] = S. cerevisiae deletion strains, locus YDR150W, strain NUM1, active compounds read low
[5] = S. cerevisiae deletion strains, locus YEL061C, strain CIN8, active compounds read low
[6] = S. cerevisiae deletion strains, locus YGR078C, strain PAC10, active compounds read low
[7] = S. cerevisiae deletion strains, locus YHR030C, strain SLT2, active compounds read low
[8] = S. cerevisiae deletion strains, locus YHR087W, strain rtc3, active compounds read low
[9] = S. cerevisiae deletion strains, locus YJR043C, strain POL32, active compounds read low
[10] = S. cerevisiae deletion strains, locus YJR075W, strain HOC1, active compounds read low
[11] = S. cerevisiae deletion strains, locus YLR039C, strain RIC1, active compounds read low
[12] = S. cerevisiae deletion strains, locus YLR058C, strain SHM2 (second series), active compounds read low
[13] = S. cerevisiae deletion strains, locus YLR085C, strain ARP6, active compounds read low
[14] = S. cerevisiae deletion strains, locus YLR262C, strain YPT6, active compounds read low
[15] = S. cerevisiae deletion strains, locus YML094W, strain GIM5, active compounds read low
[16] = S. cerevisiae deletion strains, locus YMR219W, strain ESC1, active compounds read low
[17] = S. cerevisiae deletion strains, locus YMR263W, strain SAP30, active compounds read low
[18] = S. cerevisiae deletion strains, locus YNL153C, strain GIM3, active compounds read low
[19] = S. cerevisiae deletion strains, locus YNL298W, strain CLA4 (second series), active compounds read low
[20] = S. cerevisiae deletion strains, locus YNL322C, strain KRE1, active compounds read low
[21] = S. cerevisiae deletion strains, locus YNR030W, strain Alg12, active compounds read low
[22] = S. cerevisiae deletion strains, locus YPL055C, strain LGE1, active compounds read low
[23] = S. cerevisiae deletion strains, locus YPL241C, strain CIN2, active compounds read low
[24] = S. cerevisiae deletion strains, locus YPR135W, strain CTF4, active compounds read low

Measured: normalized growth

N#Cc1ccc(Oc2ccc(Cl)cc2)nc1
inactive: [1] 1.04 | [2] 0.975 | [3] 0.944 | S. cerevisiae deletion strains, locus YDL134C, strain PPH21, active compounds read low 0.985 | [4] 1.01 | [5] 0.977 | [6] 1 | S. cerevisiae deletion strains, locus YGR229C, strain SMI1, active compounds read low 0.987 | [7] 0.86 | [8] 0.992 | [9] 0.984 | [10] 0.968 | [11] 1.09 | [12] 0.966 | [13] 1.05 | [14] 1.05 | [15] 1.03 | [16] 0.971 | [17] 1.02 | [18] 0.986 | [19] 0.977 | [20] 0.98 | [21] 1.02 | S. cerevisiae deletion strains, locus YOL006C, strain TOP1, active compounds read low 0.903 | [22] 1.14 | [23] 0.886 | [24] 1.2

NC(=S)c1ccc(Oc2ccc(Cl)cc2)nc1
active: [1] 0.064 | [2] 0.0587 | [3] 0.0679 | [4] 0.0611 | [5] 0.0551 | [6] 0.0731 | [7] 0.0713 | [8] 0.0597 | S. cerevisiae deletion strains, locus YJL187C, strain SWE1, active compounds read low 0.0568 | [9] 0.0583 | [10] 0.0782 | [11] 0.0764 | [12] 0.0563 | [13] 0.0896 | [14] 0.0758 | [15] 0.0624 | [16] 0.0569 | [17] 0.0585 | S. cerevisiae deletion strains, locus YMR307W, strain GAS1, active compounds read low 0.112 | [18] 0.0622 | [19] 0.0667 | [20] 0.0647 | [21] 0.0581 | [22] 0.0942 | [23] 0.0912 | [24] 0.194 | S. cerevisiae strains, strain wild type, active compounds read low 0.0499
